# Calls of active or inactive are those of the source. The calls were made as follows: active = hit-call score of the fitted dose curve at least 0.9, where 1 is the maximum; inactive = score below 0.9.
# Read-out: CD69, CD69 (gene 969)
# Test: BSK_SAg_CD69: BioMAP Diversity Plus: SAg Assay for CD69 Biomarker Activity (AID 2283089)
# Settings: primary human HUVEC with PBMC; actives raise or lower the signal
# Protocol: BSK_SAg is a cell-based, multiplexed-readout assay that uses umbilical vein endothelium and peripheral blood mononuclear cells, a human vascular primary cell co-culture, with measurements taken at 24 hours after chemical dosing in a 96-well plate.BSK_SAg_CD69 is one of 10 assay component(s) measured or calculated from the BSK_SAg assay. It is designed to make measurements of enzyme-linked immunosorbent assay, a form of binding reporter, as detected with fluorescence intensity signals by Enzyme-linked immunosorbent assay technology.Data from the assay component BSK_SAg_CD69 was analyzed into 1 assay endpoint. This assay endpoint, BSK_SAg_CD69, was analyzed with bidirectional fitting relative to DMSO as the negative control and baseline of activity. Using a type of binding reporter, gain or loss-of-signal activity can be used to understand changes in the signaling as they relate to the gene CD69. Furthermore, this assay endpoint can be referred to as a primary readout, because this assay has produced multiple assay endpoints where this one serves a signaling function. To generalize the intended target to other relatable targets, this assay endpoint is annotated to the cytokine intended target family, where the subfamily is inflammatory factor.
# The levels of cell surface (or secreted, indicated by the prefix "s") biomarker endpoints were measured by ELISA. Overt cytotoxicity to cells in confluent adherent cultures (all systems other than the BT system) was assessed by measuring total protein levels using sulforhodamine B (SRB) staining in parallel cultures at the time of biomarker measurements, indicated as SRB endpoints. For proliferation assays for adherent cell types, individual cell types are cultured at sub-confluence and relative cell numbers quantified by SRB staining at time points optimized for each system (48 h: 3C and CASM3C systems; 72 h: BT and HDF3CGF systems; 96 h: SAg system). SRB was performed by staining cells with 0.1% SRB after fixation with 10% TCA and reading wells at 560 nm.Viability and proliferation of PBMC (T cells) was quantified by Alamar Blue reduction for the SAg and BT systems. For PBMC viability (referred to as PBMC Cytotoxicity within the assay endpoint names), cells were plated (75,000/well in a 96-well plate) and then chemical samples added for 1 h before addition of activators, SEB and TSST-1 (20 ng/mL final concentration each). Cells were incubated for 90 h. Then, Alamar Blue (20 uL/well) (Invitrogen, Cat DAL1100) was added for 6 h, and the plates were read with a fluorescence microplate reader at 546/580 nm (excitation/emission). For PBMC proliferation, cells were plated and activated as above but incubated for only 16 h prior to addition of Alamar Blue. Plates were read after 6 h.
Compound,AC50,outcome
CCCCCCCCCCCCCCO,30.6 µM (active),–
NC(=O)N(O)[C@@H]1COc2cc(OCc3ccccc3)ccc21,–,inactive
Cc1ncc([C@@H](CCCCCCc2ccc3c(n2)NCCC3)CC(=O)O)cn1,–,inactive
Cc1nc(-c2ccccn2)ncc1C(=O)Nn1cc(C)c2cc(F)ccc21,–,inactive
C=CCc1cc(S(=O)(=O)c2ccc(O)c(CC=C)c2)ccc1O,24.3 µM (active),–
O=C(O)c1cccc(C[C@@H]2COc3ccc(OCc4nc5cc(F)ccc5s4)cc3[C@@H]2O)c1,–,inactive
c1ccc2c(c1)-c1cccc3c1c-2cc1ccccc13,–,inactive
c1ccc2cc3ccccc3cc2c1,–,inactive
O=S1(=O)CCCO1,–,inactive
NC(=O)NN=Cc1ccc([N+](=O)[O-])o1,–,inactive
O=C(O)c1cccc(C(=O)O)c1,–,inactive
O=C(O)[C@H](O)[C@@H](O)C(=O)O,–,inactive
CC(C)C(=O)Nc1ccc([N+](=O)[O-])c(C(F)(F)F)c1,20 µM (active),–
FC(F)C(F)(F)COCC1CO1 (stereo not given),–,inactive
O=c1[nH]cnc2c1ncn2[C@H]1CC[C@@H](CO)O1,–,inactive
CCN(CC)C(=S)SSC(=S)N(CC)CC,20 µM (active),–
CCCC(CCC)C(=O)O,–,inactive
C=CN1CCCC1=O,–,inactive
CCCCC(CC)C(=O)OCCOCCOCCOC(=O)C(CC)CCCC (stereo not given),–,inactive
CCOC(N)=O,–,inactive

Compound,AC50,outcome
C[C@@H](Oc1ccc(CNC(=O)c2cccnc2Oc2ccc3c(c2)OCO3)c(F)c1)C(=O)O,–,inactive
CC[C@H](C)C(=O)O[C@H]1C[C@H](O)C=C2C=C[C@H](C)[C@H](CC[C@@H](O)C[C@@H](O)CC(=O)O)[C@H]21,–,inactive
CCCCCCCCN(C)C,–,inactive
CCCCCCCCCC,–,inactive
O=C(NO)C1(NS(=O)(=O)c2ccc(Oc3ccc(F)cc3)cc2)CCOCC1,–,inactive
COS(C)(=O)=O,–,inactive
CCCOc1ccc(S(=O)(=O)N2CCN(CC)CC2)cc1-c1nc2c(CC)n(Cc3ccccn3)nc2c(=O)[nH]1,–,inactive
CCc1ccc(O)c(C(C)(C)C)c1,–,inactive
CCCCOC(=O)c1ccccc1,–,inactive
CCCCN1C(=O)[C@@H]([C@H](O)C2CCCCC2)NC(=O)C12CCN(Cc1ccc(Oc3ccc(C(=O)O)cc3)cc1)CC2,–,inactive
CCCCCCCCCCCCCCCCOS(=O)(=O)O,–,inactive
NNC(=O)c1ccncc1,–,inactive
FC(F)=C(F)C(F)(F)C(F)(F)C(F)(F)C(F)(F)C(F)(F)C(F)(F)F,–,inactive
NCC(F)(F)C(F)(F)C(F)(F)C(F)(F)F,–,inactive
COc1cc(C(C)C)c2c(c1)S(=O)(=O)N(COc1cc(=O)n3cccc(OCCN4CCCCC4)c3n1)C2=O,5 µM (active),–
OCCOCCOCCO,–,inactive
C[C@]12C=CC(=O)C=C1CC[C@H]1[C@@H]3C[C@@H](O)[C@](O)(C(=O)CO)[C@@]3(C)C[C@H](O)[C@@]12F,–,inactive
OC(CCl)CCl,–,inactive
OC(O)(C(F)C(O)(O)C(F)(F)F)C(F)(F)F,–,inactive
Cc1nccn1-c1ccc(Sc2cccc(C3(C(N)=O)CCOCC3)c2)cc1,6.87 µM (active),–

# Source: PubChem BioAssay (EPA / NIEHS)
